The text below walks through data of PubChem BioAssay (NCATS).

Each structure is given as a SMILES string. Inconclusive results are not listed. The source made the active and inactive calls. Calls come from the whole dose curve; as a rule, active = well fitted inhibition curve with a large enough effect; inconclusive = small, poorly fitted or top-dose-only effect; inactive = flat fitted curve, though single readings scatter.

Common to all, as to assay: qHTS profiling for inhibitors of Plasmodium falciparum proliferation (AID 504749); note: nearly all actives have a fitted effect of over 60% in size
Holding throughout (details): P. falciparum in erythrocytes, SYBR Green DNA, 72 h; series mostly up to 28.7 µM
(Quantitative high-throughput screening tests each substance at several concentrations.)

The subject of one experiment is CP262. In a few lines: (§1)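 In a 72 h erythrocytic culture (37 C, humidified, 5% CO2) at 2.5% hematocrit and 0.3% starting parasitemia, compounds were tested; SYBR Green I in detergent lysis buffer stained parasite DNA overnight.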
The subject of the next experiment is CP265. In a few lines:
as §1

The test system of a further experiment is CP266. In a few lines: as §1
The next experiment concerns CP268. In a few lines: as §1
The test system of another experiment is CP269. A digest of the protocol: as §1
The test system of the next experiment is CP291. A digest of the protocol: as §1
A further experiment relates to CP297. In a few lines:
as §1

The next experiment has as its system CP305. A digest of the protocol:
as §1

In another experiment the test system is CP315. In a few lines: as §1
For the next experiment, the system named is CP325. A digest of the protocol:
as §1

The next experiment relates to CP329. In a few lines: as §1
The subject of a further experiment is DFO2036. A digest of the protocol: as §1
A further experiment relates to DIV14. In a few lines: as §1
The test system of a further experiment is DIV17. A digest of the protocol:
as §1

The test system of another experiment is DIV30. A digest of the protocol:
as §1

The subject of another experiment is Dd2. A digest of the protocol: as §1
The test system of the next experiment is ECU. A digest of the protocol:
as §1

The next experiment deals with CP260. In a few lines: as §1
The subject of a further experiment is CP286. A digest of the protocol: as §1
The test system of the next experiment is CP335. In a few lines: as §1
Potency is the fitted concentration of half-maximal effect.

Take `CCCCCCCCCC(=O)O[C@H]1CC[C@H]2[C@@H]3CCC4=CC(=O)CC[C@]4(C)[C@H]3CC[C@]12C`: the Potency result in the experiment on CP262, in the experiment with CP265, with CP266, with CP268, in the experiment with CP269 and in the experiment with CP291 was “inactive” in each case. For the same molecule, the Potency result in the experiment on CP297, in the experiment on CP305, with CP315, in the experiment on CP325, in the experiment on CP329 and in the experiment with DFO2036 was “inactive” throughout. Moreover, the Potency result in the experiment with DIV14, in the experiment with DIV17, in the experiment on DIV30, in the experiment with Dd2 and with ECU was “inactive” each time.
Consider `NCC(O)c1cccc(O)c1` (stereo unspecified), for which the Potency entry with CP260, with CP262, with CP265, in the experiment on CP268, in the experiment with CP269 and in the experiment on CP286 was “inactive” throughout. For the same molecule, the Potency result in the experiment on CP291, with CP297, in the experiment on CP305, in the experiment on CP315, in the experiment with CP325 and with CP329 was “inactive” throughout. Besides, the Potency entry with CP335, in the experiment on DFO2036, with DIV14, in the experiment with DIV17, in the experiment with DIV30 and with Dd2 was “inactive” in each case. Moreover, the Potency result in the experiment on ECU was “inactive”.
For `O=P(O)(O)C(Cl)(Cl)P(=O)(O)O`, the Potency result in the experiment on CP260, in the experiment with CP262, in the experiment with CP265, with CP268, in the experiment on CP269 and in the experiment with CP286 was “inactive” in each case. The Potency entry in the experiment with CP291, with CP297, with CP305, in the experiment with CP315, in the experiment on CP325 and with CP329 was “inactive” throughout. Moreover, the Potency result in the experiment with CP335, in the experiment on DFO2036, in the experiment with DIV14, with DIV17, in the experiment on DIV30 and in the experiment with Dd2 was “inactive” throughout. Besides, the Potency entry in the experiment on ECU is “inactive”.
In the case of `CC12NC(Cc3ccccc31)c1ccccc12` (stereo unspecified), the Potency result in the experiment with CP262, in the experiment with CP266, with CP268, in the experiment on CP305, with CP315 and in the experiment with CP325 was “inactive” throughout. Besides, the Potency entry in the experiment on DIV30 and in the experiment with ECU was “inactive” throughout. Moreover, the Potency in the experiment with CP265 was 8.91 µM (active); with CP297, 6.01 µM (active); with Dd2, 11.2 µM (active).
Turning to `CCOP(=O)(OCC)O/C(=C/Cl)c1ccc(Cl)cc1Cl`, the Potency entry with CP262, with CP266, with CP268, with CP269, in the experiment with CP286 and with CP297 was “inactive” throughout. The Potency result with CP305, with CP315, with CP325, with CP329, in the experiment with DFO2036 and with Dd2 was “inactive” throughout. Besides, the Potency entry in the experiment with ECU was “inactive”.
As to `CNC(=O)Oc1ccccc1C(=O)Nc1ccccc1`, the Potency entry in the experiment with CP260, with CP265, in the experiment with CP266, in the experiment on CP268, in the experiment on CP269 and with CP286 was “inactive” each time. For the same molecule, the Potency result in the experiment with CP291, in the experiment with CP305, in the experiment on CP325, in the experiment on CP329, with CP335 and in the experiment with DFO2036 was “inactive” each time. In addition, the Potency with ECU is 11.2 µM (active).
Turning to `C=CCC1(C(C)CCC)C(=O)N=C(S)NC1=O` (stereo unspecified), the Potency entry with CP260, in the experiment with CP265, in the experiment on CP266, in the experiment on CP286, in the experiment with CP335 and in the experiment with DFO2036 was “inactive” each time. Further, the Potency result with Dd2 and in the experiment with ECU was “inactive” each time.
For the molecule `CNC(C)C(O)c1ccc(O)cc1` (stereo unspecified), the Potency result in the experiment on CP262, in the experiment on CP265, in the experiment with CP266, in the experiment on CP268, in the experiment on CP269 and in the experiment with CP286 was “inactive” in each case. For the same molecule, the Potency result in the experiment on CP291, in the experiment on CP297, in the experiment on CP305, in the experiment on CP315, in the experiment with CP325 and with CP329 was “inactive” each time. The Potency result in the experiment on CP335, with DFO2036, in the experiment with DIV14, in the experiment on DIV17, in the experiment with DIV30 and in the experiment with Dd2 was “inactive” throughout. For the same molecule, the Potency entry in the experiment with ECU is “inactive”.
For the molecule `CCOc1ccc2c3c1O[C@H]1[C@@H](O)C=C[C@H]4[C@@H](C2)N(C)CC[C@@]341`, the Potency entry in the experiment on CP260, in the experiment on CP265, with CP266, with CP286, in the experiment on CP329 and in the experiment with CP335 was “inactive” throughout. Also, the Potency result in the experiment on DFO2036, in the experiment with Dd2 and in the experiment with ECU was “inactive” each time. The Potency with CP297 and in the experiment on DIV14 was 15.1 µM (active) throughout.
Turning to `COc1ccc2c3c1O[C@H]1C(=O)CC[C@H]4[C@@H](C2)N(C)CC[C@]314`, the Potency result with CP260, in the experiment on CP262, with CP265, with CP268, in the experiment with CP269 and in the experiment on CP286 was “inactive” throughout. Also, the Potency result with CP291, in the experiment on CP297, with CP305, with CP315, in the experiment with CP325 and with CP329 was “inactive” in each case. Further, the Potency entry with CP335, in the experiment on DFO2036, in the experiment with DIV14, in the experiment on DIV17, in the experiment with DIV30 and in the experiment with Dd2 was “inactive” in each case. In addition, in the experiment with ECU, the Potency result was “inactive”.
`OC(c1ccccc1)(c1ccccc1)C1CN2CCC1CC2` (stereo unspecified): the Potency result in the experiment on CP262, in the experiment on CP265, with CP268, with CP269, in the experiment with CP286 and in the experiment with CP291 was “inactive” each time. Also, the Potency result in the experiment on CP305, with CP315, in the experiment on CP325, in the experiment with CP329 and in the experiment on DFO2036 was “inactive” throughout. Further, in the experiment with DIV17, the Potency is 3.79 µM (active).
`C[C@@H](Cc1ccccc1)NCCC(c1ccccc1)c1ccccc1`: the Potency entry with CP315, in the experiment with CP325, with CP329 and in the experiment on DFO2036 was “inactive” throughout. Also, the Potency was 3.22 µM (active) in the experiment on DIV14, 2.56 µM (active) in the experiment on DIV17 and 3.55 µM (active) in the experiment with ECU.
For `N#CC(C#N)=Cc1cc(O)c(O)c(O)c1`, the Potency in the experiment on CP260 was 6.31 µM (active); with CP262 it was 15.1 µM (active); in the experiment with CP266 it was 16.9 µM (active); with CP269, 10.7 µM (active); in the experiment with CP286 it was 10 µM (active); with CP297 it was 15.1 µM (active). Also, the Potency in the experiment with CP335 was 6.75 µM (active); in the experiment on DIV14, 13.5 µM (active); in the experiment on DIV17, 10.7 µM (active); with Dd2 it was 6.31 µM (active). The Potency entry in the experiment on ECU was “inactive”.
In the case of `CCN(CC)C(=O)/C(Cl)=C(\C)OP(=O)(OC)OC`, the Potency entry with CP260, with CP262, with CP265, in the experiment with CP286, in the experiment on DFO2036 and with Dd2 was “inactive” each time. The Potency result in the experiment on ECU is “inactive”. For the same molecule, the Potency in the experiment with CP297 is 13.5 µM (active).
For the molecule `C=CCN1CC[C@]23c4c5ccc(O)c4O[C@H]2[C@@H](O)C=C[C@H]3[C@H]1C5`, the Potency entry in the experiment on CP260, with CP262, with CP265, in the experiment with CP268, in the experiment on CP269 and in the experiment on CP286 was “inactive” each time. Besides, the Potency entry in the experiment with CP291, in the experiment on CP297, in the experiment with CP305, with CP315, in the experiment on CP325 and with CP329 was “inactive” each time. Moreover, the Potency entry with CP335, in the experiment with DFO2036, with DIV14, in the experiment with DIV17, in the experiment with DIV30 and with Dd2 was “inactive” in each case. Moreover, the Potency result in the experiment on ECU was “inactive”.
Consider `c1ccc(C2(N3CCCC3)CCCCC2)cc1`, for which the Potency with CP260 was 8.91 µM (active); with CP286 it was 10 µM (active); in the experiment with CP297, 15.1 µM (active); with CP335, 10.7 µM (active); with DFO2036, 10 µM (active); in the experiment with DIV14 it was 12 µM (active). Moreover, the Potency with DIV17 is 15.1 µM (active); in the experiment with Dd2, 12.6 µM (active). Also, the Potency result in the experiment on CP266 is “inactive”.
`COc1ccc2c(c1OC)C(=O)OC2C1c2cc3c(cc2CCN1C)OCO3` (stereo unspecified): the Potency entry in the experiment on CP260, with CP265, in the experiment on CP286, in the experiment with DFO2036, with Dd2 and in the experiment with ECU was “inactive” in each case.
